Data as given in ChEMBL document CHEMBL4513216, “Probing the Open Global Health Chemical Diversity Library for Multistage-Active Starting Points for Next-Generation Antimalarials” (ACS Infect Dis, 2020).
The campaign covered roughly 69,000 compounds. About 8,600 (12%) showed an effect of 50% or more. The entries come from a sample that favours strong results as a whole.

These compounds were tested on Plasmodium berghei (assay: Screen against P. berghei liver stage (PbLuc), transformed with Luciferase, at 10uM). Conditions: tested at 10 uM.
Type: functional, HepG2

SMILES	INHIBITION
CCn1cc(-c2n[nH]c(=O)n2-c2ccc(OC)c(OC)c2)c(C)n1	41.4%
CCOCCOC(C)C(=O)Nc1ccc2ccn(CC(=O)NC)c2c1 (stereo unspecified)	13.9%
Cc1nc[nH]c1CNC1CC(=O)N(CCc2cccc(Cl)c2)C1 (stereo unspecified)	53.9%
COCCOc1ccccc1C(=O)NCCN(C)C(C)C	4.52%
COCCc1noc(CN(C)C2CCCN(c3cccnn3)C2)n1 (stereo unspecified)	9.54%
O=C1CC(NCc2ncc[nH]2)CN1CCc1cccc(Cl)c1 (stereo unspecified)	39.9%
NC(=O)CN1CCCC(C(=O)N2CCC(Oc3ncccn3)CC2)C1 (stereo unspecified)	27.6%
CN(C)C(=O)[C@@H]1C[C@@H]2[C@@H](CCN2Cc2nccs2)O1	44.5%
COc1ccc(C(=O)C2CCCN(Cc3cc(C)n[nH]3)C2)c(OC)c1 (stereo unspecified)	68.5%
COCCc1ncc(CN2CCCC(C(=O)c3ccccc3)C2)cn1 (stereo unspecified)	36.8%
CN(C)c1ncnc2c1CCN(S(=O)(=O)c1cccc(Cl)c1Cl)C2	42.7%
COCCC1(C(=O)O)CCCN(Cc2cc3c(cc2C)OCO3)C1 (stereo unspecified)	57.2%
CSC(C)C(=O)N(C)CCCc1cc(-c2ccccc2)no1 (stereo unspecified)	57.75%
NC(c1ccccc1)c1ccc(OC(F)F)cc1 (stereo unspecified)	29.3%
CCOCCC(=O)NCC(C)c1ccsc1 (stereo unspecified)	32%
Cc1cnc(N2CCCC3(CCOCC3)C2)nc1	-22.1%
CCC(C(=O)N1CCCSCC1)N1CCCC1=O (stereo unspecified)	21.5%
Cc1noc(C2CCC3(CCN(C(=O)C4CCOCC4)CC3)O2)n1 (stereo unspecified)	32.2%
CCNc1cc2c(nn1)CCN(C(=O)c1ccc(CNC(C)=O)o1)C2	-21.7%
Cc1ccc(S(=O)(=O)NCc2cccc(C(=O)N3CCCC3)c2)cc1F	-51.5%
Fc1cnc(N2CCC3(CC2)CN(Cc2cccs2)CCO3)nc1	60.3%
CN(C)c1nc(N)nc(CN2CCC(c3ccccc3)CC2)n1	67.8%
CCCOc1ccc2c(c1)OCC(C(=O)NC(C)Cn1ccnc1)=C2 (stereo unspecified)	51%

SMILES	INHIBITION
Cc1cnn(CCNCc2nc(COc3ccc(F)cc3)no2)c1	19.3%
CCNC(=O)NCC1(CN2CCOCC2)CCCCC1	11.9%
COc1ccc(Cc2nnc(NC(=O)C3CC34CCC4)s2)cc1OC (stereo unspecified)	17.75%
Cc1cnn(C2CN(CCOc3ccc(C#N)cc3)C2)c1	-26.1%
CC(C)(O)CCc1ccc(C(=O)N2CCN(CC3CCCC3)CC2)cc1	26.6%
CN(C)c1ncc(CNC2CC(=O)N(CCc3cccc(Cl)c3)C2)s1 (stereo unspecified)	53.9%
Fc1ccccc1Cc1noc(CN2CC[C@@H]3CCCC[C@H]3C2)n1	38.4%
CN(C)C(CNC(=O)CCNC(=O)OCC(F)(F)F)c1ccsc1 (stereo unspecified)	61.9%
O=C1CCC2(CCOC2)CN1Cc1ccc2nsnc2c1 (stereo unspecified)	16.8%
N#Cc1ccc(Cl)cc1N1CCC(OC2CCOCC2)CC1	35.2%
Cn1ccc(CN2CCC(c3ccccc3)CC2)cc1=O	38%
CC(C)C1CCCN1C(=O)Nc1ccc(=O)n(C)c1 (stereo unspecified)	-22.1%
Cc1cccc(C2CCCN2Cc2nc(N)nc(N(C)C)n2)c1C (stereo unspecified)	35.2%
CC1CCN(C(=O)C(C)Oc2ccc3c(c2)OCO3)CC1 (stereo unspecified)	-20.5%
NC(=O)NC(CC(=O)NCCc1ccc(F)cc1)c1ccccc1 (stereo unspecified)	53.8%
CCCc1nc(C(C)(C)NC(=O)C2CC(=O)N(CCOC)C2)no1 (stereo unspecified)	-3.2%
NC(=O)C1CN(c2ccc3c(Cl)ccnc3c2F)CCO1 (stereo unspecified)	-22.4%
CNc1nc(C(=O)N2CCN(c3cc(C)nc(C)c3)CC2)cs1	34.9%
Cc1cc(O)nc(C2CN(CCC(F)(F)F)CCO2)n1 (stereo unspecified)	-6.92%
CN(C)C(=O)COC[C@]12COC[C@H]1CN(CCc1ccccc1)C2	24.3%
c1nc2c(c(NC3COC4(CCCC4)C3)n1)CCNCC2 (stereo unspecified)	37.7%
COc1cccc(C(O)C(=O)N(C)CCc2ccccn2)c1 (stereo unspecified)	47.7%
CCC(NS(=O)(=O)N1CCOCC1)c1ccccc1OC (stereo unspecified)	4.41%

SMILES	INHIBITION
CN(Cc1ccccc1Br)C(=O)Cn1nc(-c2ccc(F)cc2)oc1=O	26.8%
CCSc1ccc(NC(=O)N2CCCC2c2ccncc2)cn1 (stereo unspecified)	35.2%
Cc1noc(C2CCN(C(=O)c3ccc(NC4CC4)nc3)CC2)n1	59.7%
Cc1cc(C)n(CC2CN(CCOc3ccccc3C#N)CCO2)n1 (stereo unspecified)	-10.6%
Nc1ncc(CN2CCC(O)(c3ccccc3F)CC2)cn1	31.5%
Cc1cnn(CC(C)NCc2ccc(OCc3noc(C)n3)cc2)c1 (stereo unspecified)	-79.3%
CC1CCCN(c2nccn3c(=O)[nH]nc23)C1 (stereo unspecified)	17.6%
CNCc1cn(C2CCN(C(=O)NCc3ccco3)CC2)nn1	71.2%
O=C(CCn1cncn1)NCC1CCCC1	63.8%
Cc1csc(CCNC(=O)C2CCOC2)n1 (stereo unspecified)	8.08%
CCc1cc(C(=O)N2CC[C@@H](c3ccc4c(c3)OCO4)[C@H](O)C2)[nH]n1	-5.22%
C=C/C=c1\c(=C/C)oc2c(NCc3ccccc3)nc(CC)nc12	22.5%
CC(=O)N1CC[C@H]2[C@H](C[C@@H](Cn3cncn3)N2c2nccs2)C1	85.4%
COc1ccc(-n2cc(CNC(=O)c3cc[nH]n3)nn2)cc1	-120%
COCCN1CCN(CCS(C)(=O)=O)CC1C (stereo unspecified)	-73.1%
CCc1[nH]c2c(CNC(=O)C3CNC(=O)C3)cc(C)cc2c1C (stereo unspecified)	25.8%
COc1ccccc1OCCNS(=O)(=O)N1CCOCC1	58.4%
O=C(CCn1cncn1)NCC1CCOC1 (stereo unspecified)	54.5%
CCc1cc(C(=O)N2CC[C@@H](c3ccc4c(c3)OCO4)[C@H](O)C2)ccn1	26.5%
COCCCNC(=O)Nc1c(C)cccc1C(C)C	-19.1%
Cc1nccc(C(=O)N2CCCC2c2c(C)nn(C)c2C)n1 (stereo unspecified)	7.08%
O=C(c1cccc(C(F)(F)F)c1)N1CC(=O)N(C2CCC2)CC(O)C1 (stereo unspecified)	21.5%
CCN1CCc2[nH]nc(C(=O)N3CCCC3C)c2C1 (stereo unspecified)	-65.2%

SMILES	INHIBITION
Cc1csc2c(C3CCCN(C(=O)CCn4cncn4)C3)nc(C)n12 (stereo unspecified)	5.34%
COc1coc(C(=O)Nc2nc(C)cs2)cc1=O	5.03%
CC(=O)N1CCCN(C(=O)NC(C)Cn2cccn2)CC1 (stereo unspecified)	21.6%
O=C(Nc1ccc(Cn2cccn2)cc1)N1CCC2(CC1)OCCO2	41%
CCOC1Sc2nnc(C)n2N=C1c1ccc(Br)cc1 (stereo unspecified)	18.2%
CC(C)CN(CC(=O)O)C(=O)c1ccc(F)cc1	17.7%
O=C1CN(c2ccc(CNC(=O)NCC3CCOC3)cc2)CCN1 (stereo unspecified)	0.411%
c1ccc(-c2noc(CNC3CCCN(c4cccnn4)C3)n2)nc1 (stereo unspecified)	45.4%
O=C(NCC(F)F)c1ccc(S(=O)(=O)NCCc2ccncc2)cc1	52.2%
CCc1noc(CCCC(=O)N2CCCC(c3ccn[nH]3)C2)n1 (stereo unspecified)	42.8%
O=C(N[C@@H]1CN(c2ncccn2)C[C@@H]2CCCO[C@@H]21)c1ccnnc1	-3.52%
CCN1CCc2c(CNC(=O)c3nccn3C)cncc2C1	35.8%
CCc1[nH]c2c(CNC(=O)C3CCS(=O)(=O)CC3)cc(C)cc2c1C	48.5%
O=C(c1ccccc1)N1CCOC2(CCN(Cc3cccs3)CC2)C1	-11%
Cn1ncc2c1C(COCC1CC1)N(C(=O)c1ccncn1)CC2 (stereo unspecified)	47.4%
N#Cc1ccc(N2CCC(OC3CCOCC3)CC2)cc1Cl	57%
Cc1noc(CN2C[C@@H]3CC[C@H]2CN(C2Cc4ccccc4C2)C3)n1	30.9%
NC(=O)C(NC(=O)c1cc(Br)c[nH]1)c1ccccc1 (stereo unspecified)	34.4%
COCCN1CCN(CCCS(=O)(=O)N(C)C)CC1C (stereo unspecified)	66.7%
COC(C)c1cccc(NCc2cccc(O)c2)c1 (stereo unspecified)	-52.4%
Cc1csc2c(C3CCCN(C(=O)CCCn4cncn4)C3)nc(C)n12 (stereo unspecified)	-1.16%
Cc1ccc(C2CN(CCCS(=O)(=O)C(C)C)CCO2)c(C)c1 (stereo unspecified)	-20.3%
CC(Cn1cccn1)NC(=O)Nc1nncs1 (stereo unspecified)	-39.7%

SMILES	INHIBITION
CN(C)c1nc(N)nc(CN2CCCC2c2ccsc2)n1 (stereo unspecified)	25.5%
CCNC(=O)N1CCC(n2ccc(C(F)(F)F)n2)CC1	40.6%
COc1ccc(C(=O)C2CCCN(c3cc(C#N)ccn3)C2)cc1OC (stereo unspecified)	42.1%
CCOC(=O)[C@]12CCCN(Cc3nccs3)C[C@H]1CN(CCOC)C2	-14.4%
CN1CCc2ccc(NCc3cccs3)cc2C1=O	-99.6%
c1cnnc(N2CCCC(NCc3nc(-c4cccs4)no3)C2)c1 (stereo unspecified)	60.3%
CN(C)c1cc(NCc2cnc3n2CCN(CC2CC2)CC3)ncn1	17.2%
Cc1cccc(N2CCC(N3CCCC4(CNC(=O)O4)C3)CC2)c1C (stereo unspecified)	63.4%
CC(C)NC(=O)c1csc(NC2CC2)n1	13.9%
O=C(NC1CCCCC1)N1CCC(n2cc3[nH]cccc-3c2=O)CC1	36.5%
Cn1ccc2c(C(=O)NC3CN4CCC3CC4)cccc21 (stereo unspecified)	32.2%
Cc1nnc(SCC(=O)NCC(c2ccccc2Cl)N(C)C)s1 (stereo unspecified)	-18.5%
Cn1ccc2ccc(C(=O)NC3CCOC(C)(C)C3)cc21 (stereo unspecified)	11.7%
CCC(C)n1c(SCC(=O)N2CCOCC2)nc2cc(C)[nH]c2c1=O (stereo unspecified)	57.3%
CN(C)c1cc(CNC(=O)NCC2(C)CCCS2)ccn1 (stereo unspecified)	-15.5%
CCCn1cnc(NC(=O)NCC2CCS(=O)(=O)C2)n1 (stereo unspecified)	42.6%
C[C@H]1CN(C(=O)N(C)C)C[C@@]12CCN(c1ccsc1)C2=O	36.9%
Cc1ccccc1CN(C)C(=O)Cn1nc(-c2ccc(F)cc2)oc1=O	56.5%
CC(C)CN1C(=O)CC(N2CCN(c3ccc(F)cc3)CC2)C1=O (stereo unspecified)	54%
